# Where a name gives a salt, the structure may show the parent alone.
# System: NCI-H1688
# Experiment: inhibition of cell viability relative to untreated control (fraction); higher = stronger growth inhibition, active = 0.5 or more
# Conditions: 30 µM; 24 h
# Description: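 Natural product library (TargetMol, 640 compounds) screened on NCI-H1688 SCLC cells at 30 µM for 24 h; viability by CCK-8 absorbance at 450 nm, normalised to untreated control and expressed as inhibition rate (fraction). Compounds with >50% reduction in viability were selected as hits.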
row,Compound,inhibition of cell viability
1,CC1=C(C/C=C(\C)CCC[C@H](C)CCC[C@H](C)CCCC(C)C)C(=O)c2ccccc2C1=O [Vitamin K1],-0.199 (inactive)
2,NC1C(O)O[C@H](CO)C(O[C@@H]2O[C@H](CO)C(O[C@@H]3O[C@H](CO)[C@@H](O)[C@H](O)[C@H]3N)[C@H](O)C2N)C1O (stereo not given in full) [Chitosan],0.266 (inactive)
3,O=C(O)[C@H](O)Cc1ccc(O)c(O)c1 [Danshensu],0.318 (inactive)
4,O=c1c(O)c(-c2ccc(O)c(O)c2)oc2cc(O)cc(O)c12 [Quercetin],0.68 (active)
5,O=C(O)CCC(=O)O [Succinic acid],0.0297 (inactive)
6,C[C@]12CCC(=O)C=C1CC[C@@H]1[C@@H]2C(=O)C[C@@]2(C)[C@H]1CC[C@]2(O)C(=O)CO [Cortisone],-0.215 (inactive)
7,OC[C@@H](O)[C@H](O)[C@@H](O)CO [Xylitol],0.015 (inactive)
8,OCCc1ccc(O)cc1 [Tyrosol],0.0116 (inactive)
9,C[C@H](CCC(=O)NCCS(=O)(=O)O)[C@H]1CC[C@H]2[C@@H]3[C@@H](O)C[C@@H]4C[C@H](O)CC[C@]4(C)[C@H]3CC[C@]12C [Tauroursodeoxycholic Acid],0.00688 (inactive)
10,CN(C)[C@@H]1C(O)=C(C(N)=O)C(=O)[C@@]2(O)C(O)=C3C(=O)c4c(O)ccc(Cl)c4[C@@](C)(O)[C@H]3C[C@@H]12 [Chlortetracycline hydrochloride],-0.0618 (inactive)
11,C=C[C@@]1(C)CC(=O)[C@]2(O)[C@@]3(C)[C@@H](O)CCC(C)(C)[C@@H]3[C@H](O)[C@H](OC(C)=O)[C@@]2(C)O1 [Forskolin],0.166 (inactive)
12,C[C@H]1[C@H](C)CC[C@]2(C(=O)O)CC[C@]3(C)C(=CC[C@@H]4[C@@]5(C)C[C@@H](O)[C@H](O)[C@@](C)(CO)[C@@H]5CC[C@]43C)[C@H]12 [Asiatic acid],0.00351 (inactive)
13,Nc1ncnc2c1ncn2[C@@H]1O[C@H](COP(=O)(O)OP(=O)(O)OP(=O)(O)O)[C@@H](O)[C@H]1O [Adenosine disodium triphosphate],0.0565 (inactive)
14,O=C(O)c1cc(O)ccc1O [Gentisic acid],-0.166 (inactive)
15,CC(=O)Oc1cc(C)c(OC(C)=O)c2ccccc12 [Menadiol Diacetate],0.384 (inactive)
16,Cn1c(=O)c2c(ncn2C)n(C)c1=O [Caffeine],0.0548 (inactive)
17,CN[C@@H]1[C@@H](O[C@H]2O[C@H](CO)[C@@H](N)[C@H](O)[C@H]2O)OC2C[C@@H](N)[C@@H](O[C@H]3[C@H](O)[C@@H](O)[C@H](N)C[C@@H]3N)OC2[C@@H]1O (stereo not given in full) [Apramycin sulfate],-0.0456 (inactive)
18,C[C@@H]1O[C@@H](O[C@@H]2[C@@H](O)[C@H](OCCc3ccc(O)c(O)c3)O[C@H](CO)[C@H]2OC(=O)/C=C/c2ccc(O)c(O)c2)[C@H](O)[C@H](O)[C@H]1O [Verbascoside],0.0855 (inactive)
19,O=C1O[C@H]([C@@H](O)CO)C(O)=C1O [L(+)-Ascorbic acid],0.195 (inactive)
20,Cc1nc(C)c(C)nc1C [Tetramethylpyrazine],0.202 (inactive)

row,Compound,inhibition of cell viability
1,Cc1c(S(=O)(=O)O)oc2c1C(=O)C(=O)c1c-2ccc2c1CCCC2(C)C [Tanshinone IIA-sulfonic sodium],-0.0961 (inactive)
2,COc1cc(/C=C/C(=O)O)ccc1O [Ferulic Acid],0.0447 (inactive)
3,O=C(O)/C=C/CCCCCCCO [10-Hydroxy-2-decenoic acid],0.323 (inactive)
4,COc1c(O)cc(O)c2c(=O)cc(-c3ccccc3)oc12 [Wogonin],-0.0139 (inactive)
5,"COc1cc(/C=C/C(=O)O)cc(OC)c1OC [3,4,5-Trimethoxycinnamic acid]",0.124 (inactive)
6,O=c1cc(-c2ccccc2)oc2cc(O)cc(O)c12 [Chrysin],0.197 (inactive)
7,C[C@@H]1C(=O)O[C@H]2C[C@@]34[C@H]5C[C@@H](C(C)(C)C)[C@]36[C@@H](OC(=O)[C@@H]6O)O[C@@]4(C(=O)O5)[C@]21O [Ginkgolide A],-0.028 (inactive)
8,C[C@@H]1O[C@@H](O[C@H]2[C@H](O[C@H]3CC[C@@]4(C)[C@@H](CC[C@]5(C)[C@@H]4CC=C4[C@@H]6CC(C)(C)CC[C@]6(C(=O)O[C@@H]6O[C@H](CO[C@@H]7O[C@H](CO)[C@@H](O)[C@H](O)[C@H]7O)[C@@H](O)[C@H](O)[C@H]6O)CC[C@]45C)[C@]3(C)CO)OC[C@H](O)[C@@H]2O)[C@H](O)[C@H](O[C@@H]2O[C@H](CO)[C@@H](O[C@@H]3O[C@H](CO)[C@@H](O)[C@H](O)[C@H]3O)[C@H](O)[C@H]2O)[C@H]1O [Macranthoidin B],0.21 (inactive)
9,C[C@H]1[C@H](C)CC[C@]2(C(=O)O[C@@H]3O[C@H](CO[C@@H]4O[C@H](CO)[C@@H](O[C@@H]5O[C@@H](C)[C@H](O)[C@@H](O)[C@H]5O)[C@H](O)[C@H]4O)[C@@H](O)[C@H](O)[C@H]3O)CC[C@]3(C)C(=CC[C@@H]4[C@@]5(C)C[C@@H](O)[C@H](O)[C@@](C)(CO)[C@@H]5[C@H](O)C[C@]43C)[C@H]12 [Madecassoside],0.808 (active)
10,O=c1c(O)c(-c2ccc(O)cc2)oc2cc(O)cc(O)c12 [Kaempferol],-0.00334 (inactive)
11,CC(C)=C1C/C=C(\C)CC/C=C(\C)CC1=O [Germacrone],0.245 (inactive)
12,O=C(O)CCCC[C@@H]1SC[C@@H]2NC(=O)N[C@@H]21 [D-Biotin],-0.0414 (inactive)
13,CC[C@@H]1C(=O)OC[C@@H]1Cc1cncn1C [(+)-Pilocarpine hydrochloride],0.197 (inactive)
14,Cc1coc2c1C(=O)C(=O)c1c-2ccc2c1CCCC2(C)C [Tanshinone IIA],0.958 (active)
15,CC[C@H](C)C(=O)O[C@H]1C[C@@H](C)C=C2C=C[C@H](C)[C@H](CC[C@@H]3C[C@@H](O)CC(=O)O3)[C@H]21 [Lovastatin],0.836 (active)
16,NCCC[C@H](N)C(=O)O [L-Ornithine],-0.0432 (inactive)
17,CC(C)=CCCC(C)CCO (stereo not given) [Citronellol],0.283 (inactive)
18,CC1CCC2(O)C(C)(C)C3CCC2(C)C1C3 (stereo not given) [Patchouli alcohol],0.0152 (inactive)
19,CC1=CC(=O)c2ccccc2C1=O [Menadione],0.979 (active)
20,CC[C@@]1(O)C(=O)OCc2c1cc1n(c2=O)Cc2cc3cc(O)ccc3nc2-1 [10-Hydroxycamptothecin],0.98 (active)
